In the library only some 2.8% were active in any assay of this set; here they are far more common.
KDM5B inh: KDM5B demethylase inhibition; Potency, µM (highest dose often 57.7 µM), hits mostly inhibitors; actives 2.6% (n = 220,000); Q9UGL1; AID 1347165; KDM5B demethylase, FDH-coupled NADH fluorescence (FDH is formaldehyde dehydrogenase); also: nearly all actives have a fitted effect of over 70% in size
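Inhibition is measured as reduced NADH fluorescence generation from FDH coupling to formaldehyde release. Truncated KDM5BΔAP at 200 nM final acts on H3K4me3 peptide (12.5 µM in substrate mix) in pH 7.5 HEPES buffer with Tween-20, 30 min, room temperature.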
IP6K1 inh: IP6K1 kinase inhibition; AID 1645851; actives 0.81% (n = 140,000); activity change, % (series mostly up to about 58 µM); IP6K1 kinase, ADP-Glo luminescence, 2 h; active compounds read low; in the data active = activity change below about -25%
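ADP-Glo luminescence measures ADP made by human IP6K1 during a 2 h RT reaction with ATP/IP6 (mix at 1.3 mM/130 uM); top library doses 57.5 and 19.1 uM final.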
Each line names hits and unclear results; the compound was inactive in the other large screens.

O=C1CCN(CC(O)C(F)(F)F)c2ccccc2CN1Cc1ccccc1 (centres undefined)	none (no result: KDM5B inh)
Cn1c(-c2ccccc2)cnc1NC(=O)NCCc1ccccc1	none (no result: IP6K1 inh)
COc1cc(Cl)c(C)cc1NC(=O)Cn1ccn2nc(-c3ccccc3)c(CO)c2c1=O	KDM5B inh 16µM
COc1ccc(NC(=O)c2nc3sccn3c2-c2ccc(C(F)(F)F)cc2)cc1	none (no result: KDM5B inh)
Cn1cccc1CN1CCC2(COc3ccccc3C(=O)N2)C1 (centres undefined)	KDM5B inh inconclusive
COc1ccc(F)cc1-c1ccc(CN2CCCCC2C(=O)NCc2cccs2)cc1 (centres undefined)	none (no result: KDM5B inh)
O=c1[nH]c2cc3c(cc2cc1CN1CC[C@H](O)C1)OCO3	KDM5B inh 28.2µM
COc1ccccc1-c1nc(C(=O)NC2CC2)n2ccccc12	none
CNC(=O)c1cc(-c2cccc(OC)c2OC)cc2c1OCCN2Cc1cccnc1	KDM5B inh 32µM
COc1ccccc1-c1cc(C(=O)N(C)C)nn2cnnc12	none (no result: KDM5B inh)
COc1ccc(-c2cc3nc4c(c(=O)n3[nH]2)CN(C(=O)CN(C)S(=O)(=O)c2cnc[nH]2)CC4)cc1	KDM5B inh 25µM
Cc1ccc([S+](=O)([O-])N2CCN(Cc3ccccc3-c3cccnc3)CC2)cc1	none (no result: KDM5B inh)
Cc1ccc(/C=C/c2cc(C(=O)O)c3ccccc3n2)c(C)c1	none (no result: IP6K1 inh)
O=C(NCc1nnc2ccc(-c3ccc(Cl)cc3)nn12)c1cc(F)ccc1F	KDM5B inh inconclusive
CC(NC(=O)C1CCN(c2nccc(Nc3ccccc3Cl)n2)CC1)c1ccc(F)cc1 (centres undefined)	none (no result: KDM5B inh)
Cc1cc(C)cc(N(CC(=O)Nc2ccc(C(F)(F)F)cc2)S(=O)(=O)c2c(C)[nH]c(=O)[nH]c2=O)c1	none
Cc1nn(-c2ccccc2)c2c1C(C1CC1)N(C1CN(C(=O)c3ccc(Cl)nc3)C1)C2=O (centres undefined)	none (no result: KDM5B inh)
Cc1noc(C)c1-c1cc(-c2ccc([S+](C)(=O)[O-])cc2)cn2cncc12	KDM5B inh 32µM
COc1ccc(Cl)cc1-c1ccc2c(c1)C(=O)N1CC[C@H](NC(=O)c3cccs3)[C@H]1C(=O)N2	KDM5B inh 25.1µM
CN1CCC2(C1)CN(Cc1ccccc1)c1ccc(C(=O)NCc3cccs3)cc12 (centres undefined)	KDM5B inh 35µM
CN(C)c1cccc(C(=O)NC2CCN(c3cc(-c4cccs4)[nH]n3)C2)c1 (centres undefined)	KDM5B inh inconclusive
COc1ccc(CNc2nccc(-c3c(C)nn(C)c3C)n2)cc1OC	KDM5B inh inconclusive
O=C(c1ccncc1)N1CCCC(c2nnc3n2CCNC3)C1 (centres undefined)	KDM5B inh inconclusive
CCNC(=O)Cc1c[nH]c2ncc(-c3cccnc3OC)cc12	KDM5B inh 39.8µM
CN(C)c1cccc(NC(=O)Cc2c[nH]c3ncc(-c4ccccc4)cc23)c1	KDM5B inh inconclusive
CCOc1ccc2nc(COc3ccc(C)cc3)[nH]c2c1	none (no result: IP6K1 inh)
CC(C)(C)C(=O)NC1CCCN(c2ccc3nnc(-c4ccccc4)n3n2)C1 (centres undefined)	none (no result: KDM5B inh)
O=C1C(Oc2ccc(F)cc2)C2(CCCCC2)N1Cc1ccc(F)cc1 (centres undefined)	none (no result: KDM5B inh)
CC(C)c1noc(-c2ccn3c(CNC(=O)c4cccc(N(C)C)c4)nnc3c2)n1	KDM5B inh 28µM
Cc1cccc(/C=N/Nc2ccc([N+](=O)[O-])cc2)n1	none (no result: IP6K1 inh)
COCc1ccc2c(c1)c(OC(C)(C)C(=O)NCCc1cccnc1)nn2CCC(C)C	KDM5B inh inconclusive
Cc1ccc(-c2ccccc2CN2CCC(C(=O)NCCc3ccccc3)CC2)cc1Cl	none (no result: KDM5B inh)
c1cncc(-c2ccnc(NCCCN3CCCc4ccccc43)n2)c1	KDM5B inh inconclusive
COc1cc(N2C(=O)CSC23C(=O)N(C)c2ccccc23)cc(OC)c1OC (centres undefined)	none
O=C(Nc1cccc(F)c1)C1CN(C2CCCC2)C(=O)N1 (centres undefined)	none (no result: KDM5B inh)
Cc1noc(-c2cccs2)c1C(=O)NC(C)CCc1ccccc1 (centres undefined)	KDM5B inh 28µM
CNC(=O)c1cc(C2CC2)nc2c1c(C1CCN(C(=O)Cc3ccccn3)CC1)nn2C	none (no result: KDM5B inh)
COc1ccc(-c2cc3nc4c(c(=O)n3[nH]2)CN(C(=O)CCCc2nc3ccccc3s2)CC4)cc1	KDM5B inh 31.6µM
COc1ccc(CNC(=O)c2cc3cn(C(C)C)cc3s2)cc1	KDM5B inh inconclusive
COc1cccc(C(=O)Nc2cc(C3CC3)nn2-c2ccccc2)c1	none (no result: KDM5B inh)
COc1ccc(NC(=O)c2c(C)oc3ccc(O)c(CN4CCCCCC4)c23)cc1Cl	none
Cc1ccc(NC(=O)Cn2ccn3nc(-c4ccc(F)cc4)c(CO)c3c2=O)c(C)c1	KDM5B inh inconclusive
O=C(Nc1ccc(Cl)nc1)c1ccc2ccnn2c1	KDM5B inh 31.6µM
O=C(NCc1nnc2ccc(-c3ccc(F)cc3)nn12)c1ccc(Cl)s1	KDM5B inh 28.2µM
CN(C)C[C@@H]1CN(c2ncccn2)C[C@H]1NC(=O)c1cccc2[nH]ccc12	none
CC(C)Cc1cc(C(=O)N[C@H](C2CCNCC2)C2CC(O)C2)nc(N)n1 (some centres undefined)	KDM5B inh 22.4µM
